Source: PubChem
mIDH1 inhibitor = qHTS for Inhibitors of mutant isocitrate dehydrogenase 1 (IDH1): qHTS; Isocitrate dehydrogenase [NADP] cytoplasmic (Homo sapiens), O75874; IDH1-R132H enzyme, NADPH consumption, diaphorase/resazurin fluorescence; Potency, µM (series often up to 76.6 µM), for inactives: at the highest dose activity change, negative = inhibition, usual class: inhibitors; 0.093% of 390,000 active; AID 602179, 2012; note: potency is the fitted concentration of half-maximal effect; % is set by controls: 0 for no effect and ±100 for the full control effect; nearly all actives have a fitted effect of over 65% in size
Target sequence (O75874 whole entry R132H, stated change not applied): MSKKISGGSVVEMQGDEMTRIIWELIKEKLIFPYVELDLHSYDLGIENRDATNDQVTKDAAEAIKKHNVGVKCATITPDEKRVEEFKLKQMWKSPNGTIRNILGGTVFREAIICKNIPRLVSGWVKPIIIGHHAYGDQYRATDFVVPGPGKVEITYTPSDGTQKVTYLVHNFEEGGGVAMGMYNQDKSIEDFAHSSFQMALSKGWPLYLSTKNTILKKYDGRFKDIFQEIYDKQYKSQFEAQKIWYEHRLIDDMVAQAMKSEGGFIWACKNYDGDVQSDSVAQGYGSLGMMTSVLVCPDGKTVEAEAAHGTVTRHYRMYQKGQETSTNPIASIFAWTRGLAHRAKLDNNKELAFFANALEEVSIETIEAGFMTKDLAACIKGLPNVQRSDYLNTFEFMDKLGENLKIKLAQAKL
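IDH1-R132H (0.5 ug/mL dispensed) in pH 7.5 Tris buffer was preincubated 30 min with compound, then given a substrate mix of 0.016 mM NADPH and 2 mM alpha-KG for 80 min at room temperature; remaining NADPH was read by diaphorase/resazurin fluorescence.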
DRD3 antagonist = qHTS of D3 Dopamine Receptor Antagonist: qHTS; D(3) dopamine receptor (Homo sapiens), P35462; D3R cells, DiscoveRx beta-arrestin luminescence, antagonist mode; hits give low values; max response, negative = inhibition, %; 2.5% of 360,000 active; in the data active = max response below about -50%; inconclusive = no clear call, values can overlap the other calls; note: % is set by controls: 0 for no effect and ±100 for the full control effect
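Cells expressing the human receptor were seeded at 1500 cells/well, incubated overnight at 37 degrees C in 5% CO2, then exposed to library compounds with dopamine controls for 90 minutes at 37 degrees C before luminescent detection.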
D3 ag = qHTS of D3 Dopamine Receptor Agonist: qHTS; D3R DiscoveRx beta-arrestin cells, luminescence, 90 min; max activation, %; 0.58% of 410,000 active; in the data active = max activation above about 30%; note: 0% is about no effect
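Cells at 1500/well, incubated overnight, then treated with pinned compounds (dopamine as control) for 90 min at 37 degrees C. DiscoveRx reagent added for 30 - 60 minutes at room temperature; luminescence read.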
a7 integrin act = qHTS for Activators of Integrin-Mediated Alleviation for Muscular Dystrophy; AID 624291, 2012; Potency, µM (top dose mostly 38.3 µM), for the others: top-dose activation, usual class: activators; alpha7betagal myoblasts, beta-gal FDG fluorescence, 48 h; 0.064% of 350,000 active;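 note: potency is the fitted concentration of half-maximal effect; 100% = response of the positive control SU9516; nearly all actives have a fitted effect of over 60% in size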
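alpha7betagal+/- myoblasts (passage 13, 250/well) treated 48 h at 37C with compounds at 1:260 dilution of DMSO stock. Lysed, then beta-galactosidase activity read as FDG fluorescence (ex 480/em 540) after 30 min, with pre-read for autofluorescence.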
B2AR arrestin = qHTS assay of beta-arrestin-biased ligands of beta2-adrenergic receptor | Potency, µM (highest dose often 46.1 µM), without a hit: at the highest dose activation, actives largely listed as activators | 0.02% of 330,000 active | beta-arrestin recruitment to beta2AR, cell-based reporter;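 note: potency is the fitted concentration of half-maximal effect; 0% = DMSO controls and full agonism = EC100 isoproterenol or metaproterenol; nearly all actives have a fitted effect of over 65% in size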
* marks the source's active call; other numbers are inactive results; [ ] = remark or other dose. The list is not random: actives were taken first. Their share in the collection is about 2.9%. Unless noted, calls come from the whole dose curve; as a rule, active = well fitted curve in the direction sought with a large enough effect; inconclusive = small, poorly fitted or top-dose-only effect, or another doubt; inactive = no such curve, though single readings can be large; an effect the other way counts as inactive or inconclusive.

`O=C1NC[C@H](CCCCN2C[C@H](Cc3ccccc3)N(CCC3CCCCC3)C(=O)C2=O)N(CC2CCCCC2)C1=O` gave DRD3 antagonist 22 and D3 ag 2.
COCc1cc(C)nc2sc3c(c12)NC(c1ccc(O)cc1)N(c1ccc(OC)cc1)C3=O (configuration not stated) was read as mIDH1 inhibitor 22% and D3 ag 2.
For COc1ccc(Cc2nnc(Nc3ccc(C)cc3C)[nH]c2=O)cc1 the results were mIDH1 inhibitor -4%, DRD3 antagonist -61*, D3 ag -2, a7 integrin act 6% and B2AR arrestin 6%.
For Cc1ccc(S(=O)(=O)/N=C2\C(=O)c3ccccc3C([O-])=C2n2cc[n+](CCC(C)C)c2)cc1 the results were mIDH1 inhibitor 5%, DRD3 antagonist -76*, D3 ag 12, a7 integrin act -68% and B2AR arrestin 1%.
COc1cccc(C(=O)NC2CC3CCCC(C2)N3CC(=O)Nc2ccccc2)c1 (configuration not stated) was read as mIDH1 inhibitor 3%, DRD3 antagonist -59*, D3 ag -3, a7 integrin act -14% and B2AR arrestin 0%.
Screening Cc1ccc(OCCCCN2CCc3ccccc3C2)cc1 returned mIDH1 inhibitor 5%, DRD3 antagonist -100*, D3 ag -19, a7 integrin act -29% and B2AR arrestin 0%.
`O=c1[nH]cnc2sc3c(c12)CCN(Cc1ccccc1)C3` gave mIDH1 inhibitor 0%, DRD3 antagonist 43, D3 ag 74*, a7 integrin act -24% and B2AR arrestin 0%.
O=C(CN(C1CCCCC1)S(=O)(=O)c1ccc(F)cc1)NCC1CCCO1 (configuration not stated) was read as mIDH1 inhibitor 0%, DRD3 antagonist inconclusive, D3 ag -18 and a7 integrin act -74%.
`CCN(C/C=C/c1ccccc1OC)Cc1ccccc1` gave mIDH1 inhibitor 0%, DRD3 antagonist -82*, D3 ag -25, a7 integrin act 16% and B2AR arrestin 0%.
CCOC(=O)C(=CNc1ccc(O)c(C(=O)OC)c1)C(=O)OCC was read as mIDH1 inhibitor 14%, DRD3 antagonist 159, D3 ag 57* and a7 integrin act 6%.
Screening O=C(O)c1ccccc1-c1c2cc(I)c(=O)c(I)c-2oc2c(I)c(O)c(I)cc12 returned mIDH1 inhibitor inconclusive, DRD3 antagonist -62* and D3 ag -29.
CCOCCCNC(=O)C1CCCN(Cc2nc(-c3ccc(CC)cc3)oc2C)C1 (configuration not stated) was read as mIDH1 inhibitor 0% and D3 ag -11.
`O/N=C/CCn1c(=S)sc2ccccc21` gave mIDH1 inhibitor 10%, DRD3 antagonist -51*, D3 ag -8, a7 integrin act 9%[7.66 µM] and B2AR arrestin 0%.
O=C(CCCN1CCN(c2ccccn2)CC1)c1ccc(F)cc1 was read as mIDH1 inhibitor -1%, DRD3 antagonist 0, D3 ag -17 and B2AR arrestin 0%.
Screening Cc1ccc(C)c(S(=O)(=O)c2cn(Cc3ccccc3)c3cc(N4CCCC4)c(F)cc3c2=O)c1 returned mIDH1 inhibitor 8% and D3 ag -25.
`Cc1ccc(NC(=O)Cn2c(=O)n(CCCCC(=O)NCCc3ccc(Cl)cc3)c(=O)c3ccccc32)cc1` gave mIDH1 inhibitor 4% and D3 ag -8.
For O=C(c1ccco1)c1n[nH]nc1-c1ccccc1 the results were mIDH1 inhibitor 11%, DRD3 antagonist -70*, D3 ag -2, a7 integrin act 6% and B2AR arrestin 0%.
For COc1ccc(OC)c(-n2c(SCC(N)=O)nnc2-c2c[nH]c3ccccc23)c1 the results were mIDH1 inhibitor -9%, DRD3 antagonist 15, D3 ag -2, a7 integrin act 1% and B2AR arrestin 0%.
`O=C(O)c1cc([N+](=O)[O-])cc2c1nnn2O` gave mIDH1 inhibitor 0%, DRD3 antagonist -68*, D3 ag -25, a7 integrin act -6% and B2AR arrestin 0%.
Screening COc1ccc(CNc2nc3nc(C)cc(C)n3n2)cc1OC returned mIDH1 inhibitor -2%, DRD3 antagonist -56*, D3 ag 5, a7 integrin act -9% and B2AR arrestin -1%.
Screening Cc1ccc(C)c(NS(=O)(=O)c2ccc3oc(=O)c4ncn(C)c4c3c2)c1 returned mIDH1 inhibitor -11% and D3 ag -22.
For CC1=C[C@H](O)CC(C)(C)[C@H]1/C=C/C(C)=C/C=C/C(C)=C/C=C/C=C(C)/C=C/C=C(C)/C=C/C1=C(C)C[C@@H](O)CC1(C)C the results were D3 ag -1.
CN1CCN(c2cc(N3CCc4ccccc4C3)c(F)cc2[N+](=O)[O-])CC1 was read as mIDH1 inhibitor 3%, DRD3 antagonist -61*, D3 ag -22, a7 integrin act -57% and B2AR arrestin 0%.
For CCOC(=O)C1(CCOc2ccccc2)CCN(Cc2cccc3c2OCO3)CC1 the results were mIDH1 inhibitor 6%, DRD3 antagonist -60*, D3 ag -41, a7 integrin act -8% and B2AR arrestin 0%.
O=C(NCCN1CCC(n2c(=O)[nH]c3ccccc32)CC1)c1cccnc1Cl was read as DRD3 antagonist -69* and D3 ag -18.
For O=c1[nH]c(=O)n(C2C[C@H](O)[C@@H](CO)O2)cc1C(F)(F)F (some centres not stated) the results were mIDH1 inhibitor -2%, DRD3 antagonist 14, D3 ag 19 and B2AR arrestin 0%.
For CC(C)NC(=O)C1(C)CSCC(=O)N1C1CCN(Cc2ccccc2)CC1 (configuration not stated) the results were DRD3 antagonist -64* and D3 ag -21.
COc1cccc(CN2CCN(Cc3cc(OC)c(OC)c(OC)c3)CC2)c1OC was read as mIDH1 inhibitor -4%, DRD3 antagonist -22, D3 ag -8, a7 integrin act -22% and B2AR arrestin -1%.
Cc1ccc(-n2c(C)cc(C(=O)CSc3n[nH]c(N)n3)c2C)cc1 was read as mIDH1 inhibitor 5%, DRD3 antagonist 33, D3 ag 39*, a7 integrin act -45% and B2AR arrestin 0%.
Screening CCOc1ccc(-n2c(=O)cc(N3CCN(c4ccc(F)cc4)CC3)[nH]c2=O)cc1 returned mIDH1 inhibitor 8%, DRD3 antagonist -114*, D3 ag -2, a7 integrin act 7% and B2AR arrestin 0%.
`CC1(C)CC(=O)c2cc(OCC(=O)NCCCN3CCN(c4ccc(F)cc4)CC3)ccc2O1` gave mIDH1 inhibitor 4%, DRD3 antagonist -81*, D3 ag -54, a7 integrin act -45% and B2AR arrestin 0%.
Screening O=C(c1ccccc1)c1cn[nH]c1-c1ccccc1O returned mIDH1 inhibitor 1%, DRD3 antagonist -1, D3 ag -1, a7 integrin act 9% and B2AR arrestin 0%.
